# Measured values published in the supplement of paper PMC12282887.
# ± gives the standard deviation of the averaged measurements.
# How the values were obtained:
# Test in all cases: promoter activity interaction Z-score (Lux/OD deviation from empty-vector control); higher = stronger promoter induction by the compound
# [1] = tested on: E. coli BW25113 acrABp lux reporter
# In short: (§1)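 At 37°C, E. coli BW25113 reporter cultures in 40 µl LB Lennox in 384-well plates were read for OD600 and luminescence every 30 min for 12 h. Windows were 0–8 h for wild type and 1–9 h for deletion strains, and wells under 10% of the median growth value were removed. The score is the Z-transformed residual of growth-normalised luminescence against a control fit.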
# [2] = tested on: E. coli BW25113 micFp lux reporter
# In short: as §1
# [3] = tested on: E. coli BW25113 ompFp lux reporter
# In short: as §1
# [4] = tested on: E. coli BW25113 robp lux reporter
# In short: as §1
# [5] = tested on: E. coli BW25113 soxSp lux reporter
# In short: as §1
# [6] = tested on: E. coli BW25113 tolCp lux reporter
# In short: as §1
# [7] = 2.4 µg/ml, genetic background: wild type
# [8] = 2.4 µg/ml, genetic background: ΔmarA
# [9] = 2.4 µg/ml, genetic background: Δrob
# [10] = 2.4 µg/ml, genetic background: ΔsoxS
# [11] = 4.8 µg/ml, genetic background: wild type
# [12] = 4.8 µg/ml, genetic background: ΔmarA
# [13] = 4.8 µg/ml, genetic background: Δrob
# [14] = 4.8 µg/ml, genetic background: ΔsoxS
# [15] = 9.5 µg/ml, genetic background: wild type
# [16] = 9.5 µg/ml, genetic background: ΔmarA
# [17] = 9.5 µg/ml, genetic background: Δrob
# [18] = 9.5 µg/ml, genetic background: ΔsoxS
# [19] = 19 µg/ml, genetic background: wild type
# [20] = 19 µg/ml, genetic background: ΔmarA
# [21] = 19 µg/ml, genetic background: Δrob
# [22] = 19 µg/ml, genetic background: ΔsoxS
smiles,measurement,setting,value
CO[C@@H]1[C@@H](OC(N)=O)[C@@H](O)[C@H](Oc2ccc3c(O)c(NC(=O)c4ccc(O)c(CC=C(C)C)c4)c(=O)oc3c2C)OC1(C)C [Novobiocin],promoter activity interaction Z-score,[1]; [7],0.244 ± 0.011
same,promoter activity interaction Z-score,[1]; [8],-0.347 ± 1.3
same,promoter activity interaction Z-score,[1]; [9],0.848 ± 0.4
same,promoter activity interaction Z-score,[1]; [10],0.546 ± 0.036
same,promoter activity interaction Z-score,[1]; [11],0.442 ± 0.43
same,promoter activity interaction Z-score,[1]; [12],0.136 ± 0.95
same,promoter activity interaction Z-score,[1]; [13],1.49 ± 0.32
same,promoter activity interaction Z-score,[1]; [14],0.39 ± 0.16
same,promoter activity interaction Z-score,[1]; [15],0.927 ± 0.17
same,promoter activity interaction Z-score,[1]; [16],-0.164 ± 0.91
same,promoter activity interaction Z-score,[1]; [17],1.06 ± 0.42
same,promoter activity interaction Z-score,[1]; [18],1.16 ± 0.38
same,promoter activity interaction Z-score,[1]; [19],2.99 ± 1.6
same,promoter activity interaction Z-score,[1]; [20],0.0115
same,promoter activity interaction Z-score,[1]; [21],10.3 ± 1.3
same,promoter activity interaction Z-score,[1]; [22],4.62 ± 1.6
same,promoter activity interaction Z-score,[2]; [7],-0.408 ± 0.09
same,promoter activity interaction Z-score,[2]; [8],0.0296 ± 0.17
same,promoter activity interaction Z-score,[2]; [9],0.145 ± 0.073
same,promoter activity interaction Z-score,[2]; [10],-0.147 ± 0.056
same,promoter activity interaction Z-score,[2]; [11],0.134 ± 0.14
same,promoter activity interaction Z-score,[2]; [12],0.213 ± 0.017
same,promoter activity interaction Z-score,[2]; [13],0.0635 ± 0.05
same,promoter activity interaction Z-score,[2]; [14],-0.119 ± 0.12
same,promoter activity interaction Z-score,[2]; [15],0.284 ± 0.49
same,promoter activity interaction Z-score,[2]; [16],0.421 ± 0.17
same,promoter activity interaction Z-score,[2]; [17],0.245 ± 0.24
same,promoter activity interaction Z-score,[2]; [18],0.14 ± 0.16
same,promoter activity interaction Z-score,[2]; [19],1.5406 ± 0.00073
same,promoter activity interaction Z-score,[2]; [20],0.113 ± 0.18
same,promoter activity interaction Z-score,[2]; [21],-0.174 ± 0.2
same,promoter activity interaction Z-score,[2]; [22],1.4 ± 0.62
same,promoter activity interaction Z-score,[3]; [7],0.0673 ± 0.21
same,promoter activity interaction Z-score,[3]; [8],-0.291 ± 0.042
same,promoter activity interaction Z-score,[3]; [9],0.21 ± 0.083
same,promoter activity interaction Z-score,[3]; [10],-0.226 ± 0.19
same,promoter activity interaction Z-score,[3]; [11],0.318 ± 0.29
same,promoter activity interaction Z-score,[3]; [12],-0.339 ± 0.52
same,promoter activity interaction Z-score,[3]; [13],0.165 ± 0.0019
same,promoter activity interaction Z-score,[3]; [14],0.0876 ± 0.53
same,promoter activity interaction Z-score,[3]; [15],-0.446 ± 0.54
same,promoter activity interaction Z-score,[3]; [16],-1.53 ± 0.12
same,promoter activity interaction Z-score,[3]; [17],-1.13 ± 0.89
same,promoter activity interaction Z-score,[3]; [18],-0.424 ± 0.61
same,promoter activity interaction Z-score,[3]; [19],-1.63 ± 0.2
same,promoter activity interaction Z-score,[3]; [20],-1.87 ± 0.17
same,promoter activity interaction Z-score,[3]; [21],-2.05 ± 0.56
same,promoter activity interaction Z-score,[3]; [22],-1.87 ± 0.47
same,promoter activity interaction Z-score,[4]; [7],0.51 ± 0.35
same,promoter activity interaction Z-score,[4]; [8],0.679 ± 0.23
same,promoter activity interaction Z-score,[4]; [9],1.25 ± 0.25
same,promoter activity interaction Z-score,[4]; [10],0.985 ± 1.4
same,promoter activity interaction Z-score,[4]; [11],1.19 ± 0.16
same,promoter activity interaction Z-score,[4]; [12],1.57 ± 0.17
same,promoter activity interaction Z-score,[4]; [13],1.21 ± 0.23
same,promoter activity interaction Z-score,[4]; [14],1.76 ± 1.1
same,promoter activity interaction Z-score,[4]; [15],0.92 ± 0.12
same,promoter activity interaction Z-score,[4]; [16],1.41 ± 0.34
same,promoter activity interaction Z-score,[4]; [17],1.08 ± 0.13
same,promoter activity interaction Z-score,[4]; [18],1.88 ± 0.47
same,promoter activity interaction Z-score,[4]; [19],2.49 ± 0.18
same,promoter activity interaction Z-score,[4]; [20],2.71 ± 1.5
same,promoter activity interaction Z-score,[4]; [21],2.7 ± 1.2
same,promoter activity interaction Z-score,[4]; [22],2.56 ± 1.5
same,promoter activity interaction Z-score,[5]; [7],-0.136 ± 0.025
same,promoter activity interaction Z-score,[5]; [8],-0.0396 ± 0.014
same,promoter activity interaction Z-score,[5]; [9],0.132 ± 0.012
same,promoter activity interaction Z-score,[5]; [10],-0.0347 ± 0.41
same,promoter activity interaction Z-score,[5]; [11],0.0479 ± 0.082
same,promoter activity interaction Z-score,[5]; [12],-0.0499 ± 0.0013
same,promoter activity interaction Z-score,[5]; [13],0.0442 ± 0.016
same,promoter activity interaction Z-score,[5]; [14],0.0803 ± 0.2
same,promoter activity interaction Z-score,[5]; [15],-0.193 ± 0.16
same,promoter activity interaction Z-score,[5]; [16],-0.125 ± 0.18
same,promoter activity interaction Z-score,[5]; [17],0.00176 ± 0.065
same,promoter activity interaction Z-score,[5]; [18],0.0899 ± 0.22
same,promoter activity interaction Z-score,[5]; [19],-0.00867 ± 0.13
same,promoter activity interaction Z-score,[5]; [20],-0.000878 ± 0.32
same,promoter activity interaction Z-score,[5]; [21],-0.0162 ± 0.056
same,promoter activity interaction Z-score,[5]; [22],0.304 ± 0.35
same,promoter activity interaction Z-score,[6]; [7],0.183 ± 0.43
same,promoter activity interaction Z-score,[6]; [8],0.192 ± 0.74
same,promoter activity interaction Z-score,[6]; [9],0.95 ± 0.16
same,promoter activity interaction Z-score,[6]; [10],-0.793 ± 0.74
same,promoter activity interaction Z-score,[6]; [11],0.878 ± 0.85
same,promoter activity interaction Z-score,[6]; [12],1.47 ± 0.72
same,promoter activity interaction Z-score,[6]; [13],0.512 ± 0.0012
same,promoter activity interaction Z-score,[6]; [14],0.453 ± 0.65
same,promoter activity interaction Z-score,[6]; [15],0.713 ± 0.2
same,promoter activity interaction Z-score,[6]; [16],1.93 ± 0.4
same,promoter activity interaction Z-score,[6]; [17],1.26 ± 0.14
same,promoter activity interaction Z-score,[6]; [18],0.497 ± 0.4
same,promoter activity interaction Z-score,[6]; [19],1.73 ± 1.4
same,promoter activity interaction Z-score,[6]; [20],0.8 ± 2.4
same,promoter activity interaction Z-score,[6]; [21],2.44 ± 0.49
same,promoter activity interaction Z-score,[6]; [22],2 ± 0.17
